Records with an inconclusive call do not appear. The source made the active and inactive calls. Unless noted, calls follow the shape of the dose curve; as a rule, active = well fitted curve in the direction sought with a large enough effect; inconclusive = small, poorly fitted or top-dose-only effect, or another doubt; inactive = no such curve, though single readings can be large; an effect the other way counts as inactive or inconclusive.
Columns and labels:
[1] = qHTS Assay for Identification of Small Molecule Agonists for Thrombopoietin (TPO) Signaling Pathway (AID 917)
Procedure, shortened: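 Human TPO receptor–transfected Ba/F3 cells (murine, IL-3-dependent) in IL-3-deficient medium; compounds plus TPO at EC50, 26 pM final; 24 hrs, 37 C; GpIIb-luciferase luminescence after 10 min RT detection.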

[2] = target: Muscarinic acetylcholine receptor M1 (Rattus norvegicus) (UniProt P08482); test: qHTS Assay for Antagonists of Acetylcholine Muscarinic M1 Receptor: Kinetic Measurement of Intracellular Calcium Response (AID 943); also: nearly all actives have a fitted effect of over 75% in size; also: potency is read from the fitted curve at half-maximal effect
Muscarinic acetylcholine receptor M1 (Rattus norvegicus), sequence (P08482 whole entry, looked up): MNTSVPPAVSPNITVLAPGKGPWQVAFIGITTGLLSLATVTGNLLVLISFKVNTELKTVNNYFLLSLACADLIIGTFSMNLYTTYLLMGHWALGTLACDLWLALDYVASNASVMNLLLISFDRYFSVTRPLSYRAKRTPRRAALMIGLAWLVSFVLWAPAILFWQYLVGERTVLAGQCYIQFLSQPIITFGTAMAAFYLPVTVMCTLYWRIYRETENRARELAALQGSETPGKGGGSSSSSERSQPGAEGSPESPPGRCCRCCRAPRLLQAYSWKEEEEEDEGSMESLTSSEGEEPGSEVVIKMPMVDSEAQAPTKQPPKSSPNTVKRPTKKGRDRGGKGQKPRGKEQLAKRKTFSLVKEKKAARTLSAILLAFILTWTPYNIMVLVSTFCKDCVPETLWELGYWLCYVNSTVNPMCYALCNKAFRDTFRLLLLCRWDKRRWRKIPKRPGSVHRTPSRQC
Procedure, shortened: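 Read-out: peak over basal Fluo-4 fluorescence, kinetic at 1 Hz for 4 min after EC80 carbachol (100 nM final). Rat M1-CHO cells, dye loaded 1 h at 37C, compound added 10 min before agonist.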

[3] = target: Muscarinic acetylcholine receptor M1 (Rattus norvegicus) (UniProt P08482); test: qHTS Assay for Antagonists of Acetylcholine Muscarinic M1 Receptor: Measurement of IP-One Response (AID 944); also: nearly all actives have a fitted effect of over 75% in size; also: potency is read from the fitted curve at half-maximal effect
Procedure, shortened: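 Read-out: HTRF competition between d2-IP1 and Eu-cryptate anti-IP1 antibody, emission 620 and 665 nm. Stimulus was carbachol, EC80 (200 nM), for 30 min in M1-CHO cells (rat receptor), after 10 min compound pre-treatment.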

[4] = target: Pyruvate kinase (Leishmania mexicana) (UniProt Q27686); test: qHTS Validation Assay for Inhibitors of Leishmania Mexicana Pyruvate Kinase (AID 945)
Pyruvate kinase (Leishmania mexicana), sequence (Q27686 2-499 E452W): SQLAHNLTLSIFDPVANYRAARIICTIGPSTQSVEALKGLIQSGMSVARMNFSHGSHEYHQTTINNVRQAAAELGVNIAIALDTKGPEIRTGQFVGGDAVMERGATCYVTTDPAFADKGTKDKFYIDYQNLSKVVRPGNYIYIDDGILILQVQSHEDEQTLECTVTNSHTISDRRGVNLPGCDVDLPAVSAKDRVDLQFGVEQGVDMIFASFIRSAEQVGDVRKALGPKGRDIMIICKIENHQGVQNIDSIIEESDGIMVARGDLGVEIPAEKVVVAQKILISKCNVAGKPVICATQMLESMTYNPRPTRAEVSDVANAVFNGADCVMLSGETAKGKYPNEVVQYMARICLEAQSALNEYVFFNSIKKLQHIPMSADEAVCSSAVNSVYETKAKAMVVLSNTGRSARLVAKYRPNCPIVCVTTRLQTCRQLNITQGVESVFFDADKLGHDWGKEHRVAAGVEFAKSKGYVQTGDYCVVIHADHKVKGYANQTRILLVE
Procedure, shortened: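 Luminescent ATP detection (PKLight) after a 1 h room-temperature reaction of 0.2 nM LmPYK E451W mutant with 0.5 mM PEP and 0.1 mM ADP at pH 7.2. Activity is normalized to DMSO-only control wells.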

[5] = target: Pyruvate kinase PKM (Homo sapiens) (UniProt P14618); test: qHTS Assay for Activators of Human Muscle Pyruvate Kinase (AID 954; active = well fitted curve in the direction sought with a large enough effect, not every such curve was filed as active)
Pyruvate kinase PKM (Homo sapiens), sequence (P14618 whole entry, looked up): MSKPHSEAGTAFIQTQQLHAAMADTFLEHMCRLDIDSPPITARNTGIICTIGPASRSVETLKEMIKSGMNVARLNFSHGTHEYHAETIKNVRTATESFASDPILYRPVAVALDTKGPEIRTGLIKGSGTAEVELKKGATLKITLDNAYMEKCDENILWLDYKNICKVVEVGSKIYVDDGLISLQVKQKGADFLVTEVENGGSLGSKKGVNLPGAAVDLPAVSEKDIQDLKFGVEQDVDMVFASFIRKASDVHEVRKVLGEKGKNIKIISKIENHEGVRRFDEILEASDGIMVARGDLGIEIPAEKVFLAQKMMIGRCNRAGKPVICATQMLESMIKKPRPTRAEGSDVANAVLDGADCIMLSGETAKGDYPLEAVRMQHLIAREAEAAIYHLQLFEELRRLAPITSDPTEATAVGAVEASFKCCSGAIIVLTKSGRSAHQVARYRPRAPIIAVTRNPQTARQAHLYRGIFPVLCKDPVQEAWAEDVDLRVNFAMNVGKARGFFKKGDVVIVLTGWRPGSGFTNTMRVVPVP
Procedure, shortened: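 Compound pinned into substrate mix (0.5 mM PEP, 0.1 mM ADP), then 0.1 nM PKM2 added; 1 h, RT. Stop/detection luciferase reagent added, luminescence read. Normalized to no-inhibition and no-enzyme or reference-inhibitor controls.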

[6] = Cell Viability - LYMP2-001 (AID 921); also: series mostly up to about 92 µM; nearly all actives have a fitted effect of over 70% in size
Procedure, shortened: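 A lymphoblastoid cell line of human origin was treated with library compounds across a concentration series for 24 hours, and viable cell number was estimated from ATP-driven luciferase light output. Hill modeling gave AC50.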

[7] = MultiTox-Fluor Cytotoxicity Assay - LYMP1-001 - Live Cells (AID 947); also: potency is read from the fitted curve at half-maximal effect
[8] = Cell Viability - LYMP1-002 - Assay at 16 hr (AID 948); also: potency is read from the fitted curve at half-maximal effect
Procedure, shortened: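 In this qHTS, lymphoblastoid LYMP1-002 cells (human) receive compounds for 16 hr at 37 C. Viability is taken from CellTiter-Glo ATP luminescence, and AC50 derives from standard Hill fits.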

[9] = MultiTox-Fluor Cytotoxicity Assay - LYMP1-002 - Live Cells (AID 955)
Procedure, shortened: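 LYMP1-002 lymphoblastoid cells; 2500 cells/well; 16 hr compound exposure, 37 C; MultiTox-Fluor reagent 60 min RT; live-cell fluorescence Ex/Em=405/510; qHTS concentration-response, Hill-equation AC50; tetraoctylammonium bromide positive control.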

[10] = MultiTox-Fluor Cytotoxicity Assay - LYMP1-002 - Dead Cells (AID 960); also: nearly all actives have a fitted effect of over 60% in size
Procedure, shortened: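 Readout: fluorescence at 485/520 from cell-impermeant bis-AAF-R110 cleaved by proteases leaking from damaged cells. LYMP1-002 lymphoblastoid line, 16 hr compound treatment at 37 C, concentration-response in qHTS format; Hill-equation AC50 values.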

[11] = MultiTox-Fluor Cytotoxicity Assay - LYMP1-003 - Dead Cells (AID 961); also: nearly all actives have a fitted effect of over 70% in size; also: potency is read from the fitted curve at half-maximal effect
Procedure, shortened: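 LYMP1-003 human lymphoblastoid cells (2500/well) exposed to compound 16 h at 37 C in complete medium; dead-cell protease read with bis-AAF-R110 fluorescence (Ex/Em 485/520) after 60 min at room temperature. Normalized to DMSO and 15 uM tetraoctylammonium bromide; AC50 from Hill fit.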

[12] = MultiTox-Fluor Cytotoxicity Assay - LYMP1-003 - Live Cells (AID 962);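 also: cytotoxic hits lower the live-cell protease signal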
Procedure, shortened: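 Readout: live-cell fluorescence (Ex/Em=405/510) from GF-AFC cleavage after 60 min MultiTox-Fluor reagent at room temperature. Lymphoblastoid LYMP1-003 cells, 16 hr compound treatment, 37 C. Concentration-response fitted to standard Hill equation for AC50.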

[13] = Cell Viability - LYMP1-003 - Assay at 24 hr (AID 963); also: potency is read from the fitted curve at half-maximal effect
Procedure, shortened: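 CellTiter-Glo luminescence (intracellular ATP) read after 24 hr, 37 C compound exposure of 2500 LYMP1-003 human lymphoblastoid cells/well in complete medium; qHTS concentration series; AC50 via standard Hill equation.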

[14] = Cell Viability - LYMP1-003 - Assay at 40 hr (AID 964); also: nearly all actives have a fitted effect of over 60% in size; also: potency is read from the fitted curve at half-maximal effect
Procedure, shortened: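 LYMP1-003 lymphoblastoid cells, 2500/well; 5 hr preincubation, 40 hr compound exposure, 37 C; CellTiter-Glo 30 min RT; luminescence; Hill-fit AC50. Positive control tetraoctylammonium bromide.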

[15] = Cell Viability - LYMP2-003 (AID 965);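 also: cells exposed to compounds for 24 h before reading; nearly all actives have a fitted effect of over 50% in size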
Procedure, shortened: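 qHTS, human lymphoblastoid line, 2500 cells/well, complete medium. 24 h drug, 37 C. ATP-based luminescent readout; Hill-fit AC50.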

[16] = Cell Viability - LYMP2-005 (AID 967); also: series mostly up to about 92 µM
Procedure, shortened: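 Luciferase-based ATP quantitation served as the viability measure in human lymphoblastoid LYMP2-005 cells exposed to test compounds for 24 h at 37 C in complete culture medium. Potency (AC50) was obtained by fitting concentration-response curves with the Hill equation.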

[17] = Cell Viability - LYMP2-009 (AID 968); also: nearly all actives have a fitted effect of over 55% in size; also: potency is read from the fitted curve at half-maximal effect
[18] = Cell Viability - LYMP2-011 (AID 969); also: nearly all actives have a fitted effect of over 60% in size; also: potency is read from the fitted curve at half-maximal effect
Procedure, shortened: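 Luminescent ATP read-out (CellTiter-Glo, 30 min RT) after 24 hr compound exposure at 37 C in human lymphoblastoid cells, 2500 cells/well. Decreasing ATP indicates cytotoxicity; AC50 from standard Hill fit.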

[19] = Confirmation and Secondary Assay for Modulators of Hemoglobin Beta Chain Splicing at IVS2 705 locus (AID 930);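 also: HeLa cells stably expressing the EGFP-705 splicing reporter; GFP fluorescence per well restored by corrected splicing of the IVS2-705 intron in EGFP; series mostly up to about 46 µM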
Procedure, shortened: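 Read-out: total peak GFP fluorescence per well (488 nm excitation, 500-520 nm emission) by laser-scanning cytometry. Cells: HeLa EGFP-705 splicing reporter, 2 days compound exposure in Optimem/2% FCS.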

[20] = qHTS Assay for Identification of Small Molecule Antagonists for Thrombopoietin (TPO) Signaling Pathway (AID 918); settings: TPO-dependent cell signaling reporter, antagonist mode; also: potency is read from the fitted curve at half-maximal effect; nearly all actives have a fitted effect of over 60% in size
Procedure, shortened: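 Luminescence read-out: GPIIb-promoter luciferase in Ba/F3 cells carrying human TPO receptor. Compounds added with 26 pM TPO (EC50), 24 hrs, 37 C, 5% CO2; cells deprived of IL-3 overnight beforehand. Inhibition of signal scored.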

Measured: Potency

CCCn1cnc2c1c(=O)n(CCCCC(C)=O)c(=O)n2C
inactive: [1] | [2] | [3] | [4] | [5]

CCCCCCCCCCCCOS(=O)(=O)O
not listed: [1] | [2] | [3] | [4] | [5] | [19] | [20]
inactive: all other assays above

NC(=O)N/N=C/c1ccc([N+](=O)[O-])o1
inactive: [6] | [19] | [7] | [8] | [9] | [10] | [11] | [12] | [16]

C[C@]12CC[C@@H]3c4ccc(O)cc4CC[C@H]3[C@@H]1CCC2=O
inactive: [1] | [4] | [5]

NC(N)=NCCC[C@H](N)C(=O)O
inactive: [1] | [3] | [4] | [5]

NC1CCN(c2cccc(Cl)n2)CC1
inactive: [1] | [4] | [5]

CN(C)CCCN1c2ccccc2CCc2ccccc21
inactive: [1] | [4] | [5]

CN(C)CCCN1c2ccccc2Sc2ccc(Cl)cc21
active: [20] 12.6 µM
inactive: [19] | [4] | [5]

O=C1c2c(O)cccc2Cc2cccc(O)c21
not listed: [1] | [2] | [3] | [4] | [5] | [10] | [16] | [20]
inactive: all other assays above

CN(C)CCN(Cc1ccccc1)c1ccccn1
inactive: [19]

Cc1cc(CC(=O)O)n(C)c1C(=O)c1ccc(Cl)cc1
not listed: [1] | [2] | [3] | [4] | [5] | [20]
inactive: all other assays above

Nc1cc(=O)[nH]c(N)n1
inactive: [1] | [2] | [3] | [4] | [5]

CCN(CC)CCNC(=O)c1cc(Cl)c(N)cc1OC
inactive: [1] | [19] | [3] | [4] | [5]

O=C1O[C@H]([C@@H](O)CO)C(O)=C1O
not listed: [1] | [2] | [3] | [4] | [5] | [19] | [20]
inactive: all other assays above

CC(C)C(=O)c1c(C(C)C)nn2ccccc12
inactive: [1] | [2] | [3] | [4] | [5]

CC(C)NC[C@H](O)c1ccc(O)c(O)c1
inactive: [1] | [4] | [5]

CNCCCC1c2ccccc2C=Cc2ccccc21
active: [20] 10 µM | [3] 0.398 µM
inactive: [4] | [5]

Oc1cccc(O)c1
not listed: [1] | [2] | [3] | [4] | [5] | [7] | [10] | [20]
inactive: all other assays above

CC1=C(CC(=O)O)c2cc(F)ccc2/C1=C\c1ccc(S(C)(=O)=O)cc1
inactive: [1] | [3] | [4] | [5]

N=c1c[n+](N2CCOCC2)[n-]o1
inactive: [1] | [3] | [4] | [5]

Cc1cc2nc3c(=O)[nH]c(=O)nc-3n(C[C@H](O)[C@H](O)[C@H](O)CO)c2cc1C
active: [11] 39.8 µM
not listed: [1] | [2] | [3] | [4] | [5] | [9] | [19] | [20]
inactive: all other assays above

NCCNCCNCCN
not listed: [1] | [2] | [3] | [4] | [5] | [19] | [20]
inactive: all other assays above

[Cl][In]([Cl])[Cl]
not listed: [1] | [2] | [3] | [4] | [5] | [19] | [20]
inactive: all other assays above

CCCCOC(=O)c1ccc(O)cc1
not listed: [1] | [2] | [3] | [4] | [5] | [19] | [20]
inactive: all other assays above

C#CCN(C)Cc1ccccc1
inactive: [1] | [2] | [3] | [4] | [5]

CC12CCC(CC1)C(C)(C)O2
not listed: [1] | [2] | [3] | [4] | [5] | [20]
inactive: all other assays above

OCc1cc(C(O)CNCCCCCCOCCCCc2ccccc2)ccc1O (centres undefined)
active: [20] 10 µM
inactive: [3] | [4] | [5]

C[C@]12C[C@H](O)[C@H]3[C@@H](CCC4=CC(=O)CC[C@@]43C)[C@@H]1CC[C@@H]2C(=O)CO
not listed: [1] | [19] | [20]
inactive: all other assays above

OCCN1CCN(CCCN2c3ccccc3Sc3ccc(Cl)cc32)CC1
active: [20] 15.8 µM
inactive: [19] | [4] | [5]

NC(=O)c1ncn([C@@H]2O[C@H](CO)[C@@H](O)[C@H]2O)n1
not listed: [1] | [2] | [4] | [14] | [19] | [20]
inactive: all other assays above

C=Cc1c(C)c2cc3[nH]c(cc4nc(cc5nc(cc1[nH]2)C(C)=C5CCC(=O)O)C(CCC(=O)O)=C4C)c(C)c3C=C
inactive: [1] | [19] | [2] | [3] | [4] | [5]

CC1=C(CC(=O)O)c2cc(F)ccc2/C1=C\c1ccc(S(C)=O)cc1 (centres undefined)
inactive: [1] | [19] | [4] | [5]

COc1ccccc1O
not listed: [1] | [2] | [3] | [4] | [5] | [19] | [20]
inactive: all other assays above

CC(=O)OCC(=O)[C@@]1(O)CC[C@H]2[C@@H]3CCC4=CC(=O)CC[C@]4(C)[C@H]3C(=O)C[C@@]21C
inactive: [1] | [4] | [5]

CCCCCCCCCCCCCCCC(=O)NCCO
inactive: [1] | [3] | [4] | [5]

CN(C)CCC=C1c2ccccc2CCc2ccccc21
inactive: [1] | [19] | [4] | [7] | [8] | [5] | [9] | [12] | [13] | [15]

CC1(C)[C@@H]2CC[C@@]1(C)C(=O)C2
inactive: [6] | [7] | [8] | [9] | [11] | [12] | [13] | [14] | [15] | [17] | [18]

NCCNCCNCCNCCN
not listed: [1] | [2] | [3] | [4] | [5] | [19] | [20]
inactive: all other assays above

COc1ccc(Cl)cc1C(=O)NCCc1ccc(S(=O)(=O)NC(=O)NC2CCCCC2)cc1
inactive: [1] | [19] | [3] | [4] | [5]

Cc1cc(N)c2ccccc2[n+]1CCCCCCCCCC[n+]1c(C)cc(N)c2ccccc21
active: [2] 1.78 µM | [3] 2.24 µM

Cc1c(O)cccc1C(=O)N[C@@H](CSc1ccccc1)[C@H](O)CN1C[C@H]2CCCC[C@H]2C[C@H]1C(=O)NC(C)(C)C
active: [7] 39.8 µM | [8] 50.1 µM | [11] 50.1 µM | [13] 39.8 µM | [14] 39.8 µM | [17] 50.1 µM | [18] 50.1 µM

Nc1ccc(S(=O)(=O)Nc2nccs2)cc1
inactive: [7] | [8] | [9] | [11] | [12] | [13] | [14] | [15] | [16] | [17] | [18]

Source: PubChem BioAssay (NCATS)
